Test results published in PubChem BioAssay AID1006 (Sanford-Burnham Center for Chemical Genomics, 2008).
The whole screen tested about 200,000 compounds, of which about 3,000 (1.5%) were called active. What follows is part of a selection rich in actives, with near analogues and random picks from the rest. Unmarked numbers belong to inactive results.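 How the source made its calls: active means inhibition above about 50% when tested at 10 µM (limit read from the data); inactive means the rest.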

Each compound was assayed against Luciferin 4-monooxygenase (Photinus pyralis) (UniProt P08659) (assay: inhibition of purified FLuc reporter enzyme – biochemical, luminescence, ATPLite, artefact control for luciferase-based inhibitor screens, primary screen (AID 1006)). Settings: ATPLite firefly luciferase biochemical luminescence, 10 min; at 10 µM; active compounds read high.
Chain of Luciferin 4-monooxygenase (Photinus pyralis) (P08659 whole entry, looked up): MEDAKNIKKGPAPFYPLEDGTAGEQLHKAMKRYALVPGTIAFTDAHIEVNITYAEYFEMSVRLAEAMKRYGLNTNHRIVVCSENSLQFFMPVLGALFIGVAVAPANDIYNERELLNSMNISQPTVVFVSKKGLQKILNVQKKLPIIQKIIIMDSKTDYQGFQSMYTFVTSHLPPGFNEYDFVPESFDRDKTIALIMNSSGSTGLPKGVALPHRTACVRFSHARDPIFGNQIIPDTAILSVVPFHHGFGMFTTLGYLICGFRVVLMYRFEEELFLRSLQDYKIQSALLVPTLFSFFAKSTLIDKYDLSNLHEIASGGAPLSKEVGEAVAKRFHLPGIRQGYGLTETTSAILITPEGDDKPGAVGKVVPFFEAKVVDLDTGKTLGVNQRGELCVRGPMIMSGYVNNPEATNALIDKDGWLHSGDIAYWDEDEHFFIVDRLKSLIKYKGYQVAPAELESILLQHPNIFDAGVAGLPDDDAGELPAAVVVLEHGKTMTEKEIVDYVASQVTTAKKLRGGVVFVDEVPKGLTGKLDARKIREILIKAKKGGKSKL
`COC(=O)c1ccc(-c2noc(CN(Cc3ccccn3)CC3CCCO3)n2)cc1` (stereo not drawn) gave an inhibition of 4.4%.
For `Cc1ccc2cc3cc(C(=O)N4CCCCCC4)oc3nc2c1`, the inhibition was 69.5% (active).
With `COc1ccccc1C(=O)NNC(=O)c1ccc(NC(=O)c2ccccc2)cc1` the inhibition was -1.7%.
In the case of `Clc1ccc2nc(CSc3ccccc3)cn2c1`, the inhibition is reported as 51% (active).
For `Cc1cccc(C(=O)NNC(=O)c2cccc([N+](=O)[O-])c2)c1`, the inhibition was -0.8%.
For `CCN(CC)c1ccc2oc(=O)c(C)nc2c1`, the inhibition was -3%.
For `COc1ccccc1/C=C/C1=NC(=C\N(C)C)/C(=O)O1`, the inhibition was 0.6%.
Compound `O=c1c2c(nc3nc[nH]n13)CCC2` has an inhibition of -4.1%.
`CCc1cc2c(=O)c(-c3ccc(F)cc3)c(C(F)(F)F)oc2cc1OCC(=O)O` showed an inhibition of -5.2%.
For `Cc1ccc(CNC(=O)CC2Sc3ccccc3NC2=O)cc1` (stereo not drawn), the inhibition was -6.5%.
In the case of `Cc1ccc(C(=O)Nc2ccc(C)c(S(=O)(=O)N(C)C)c2)s1`, the inhibition is reported as 71.1% (active).
`Cc1cc(C)c2c(NC(=O)C3CC3)nn(C)c2n1` gave an inhibition of -5.8%.
`Cc1nc2ccc(NC(=O)C(F)(F)F)cc2o1` showed an inhibition of -2.2%.
`CCN(CC)S(=O)(=O)c1cccc(C(=O)Nc2ccccc2)c1` gave an inhibition of -4.6%.
For `Cc1cccc(N2C(=O)c3cccnc3C2=O)c1`, the inhibition was 68.5% (active).
Compound `CCC(C)c1ccc(NC(=S)NCc2ccccn2)cc1` (stereo not drawn) has an inhibition of -3.2%.
Compound `O=c1[nH]c(CN2CCOCC2)nc2cc(Cl)ccc12` has an inhibition of -3.5%.
`CC(CC(=O)C1C(C)C=CCC1(C)C)NNC(N)=O` (stereo not drawn) was tested, and the inhibition was -6.1%.
`CCOc1ccc(/C=N/Nc2nncc(-c3ccccc3)n2)cc1OC` was tested, and the inhibition was 9.9%.
For `CCOC(=O)N1CCN(CC(=O)Nc2ccc(F)cc2)CC1`, the inhibition was -7.1%.
Compound `CCc1nnc(NC(=O)c2sc3nc(C)cc(COC)c3c2N)s1` has an inhibition of -1.1%.
With `C/C(=C\C(=O)c1ccccc1)Nc1cccc(O)c1` the inhibition was 44.4%.
For `COCCn1c(Cc2cccn2C)nnc1SCC(=O)Nc1nccs1`, the inhibition was -5.3%.
